Source: the supplement of paper PMC3334620
The full ranking holds about 33,000 sequences; the median of “E-score (-0.5 to 0.5)” is about -0.0014, and the highest 2% start at about 0.25. The sample as a whole holds a higher share of the highest values than the screen did.

target: T1, Cad1 (UniProt P24813); test: PBM E-score (8-mer binding enrichment) (E-score (-0.5 to 0.5)); higher = stronger / more preferred TF binding; conditions: protein concentration: 100 nM; construct: GST-full length
T1 sequence: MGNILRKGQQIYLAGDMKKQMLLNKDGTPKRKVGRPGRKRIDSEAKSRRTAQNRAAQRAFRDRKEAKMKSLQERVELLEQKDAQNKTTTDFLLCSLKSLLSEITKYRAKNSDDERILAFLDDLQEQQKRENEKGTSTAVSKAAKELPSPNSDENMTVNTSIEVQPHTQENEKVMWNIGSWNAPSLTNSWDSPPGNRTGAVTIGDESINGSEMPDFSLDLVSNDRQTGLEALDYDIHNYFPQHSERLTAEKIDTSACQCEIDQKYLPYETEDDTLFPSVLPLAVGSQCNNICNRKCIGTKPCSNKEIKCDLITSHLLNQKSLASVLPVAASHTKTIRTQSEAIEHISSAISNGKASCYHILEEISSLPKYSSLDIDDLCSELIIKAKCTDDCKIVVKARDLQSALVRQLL
How it was run: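 E-scores (a modified Wilcoxon-Mann-Whitney statistic) were assigned by the Universal PBM Analysis Suite to every ungapped eight-base word pooled with its reverse complement. The input came from universal all-10-mer Agilent arrays made double-stranded by primer extension and probed with GST-tagged yeast transcription factors at about 100-200 nM. Fluorescent anti-GST detected bound protein, and masliner normalised the scans.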

Sequence	PBM E-score
ACTCGACT	-0.153
ACATTATC	0.274
AACGGAAG	0.114
ACTGCACT	0.0895
GACGTTAA	0.245
TACTAATA	0.285
GATGACTA	0.172
ATTAATCG	0.234
ACTAATCA	0.344
GAATCCAA	-0.0184
CAATTTAA	0.156
ACATACGA	0.117
CCTTGTAA	0.049
ATTTGATC	-0.0183
CCGCGCAA	0.0795
GACGGAGA	0.038
CGGCTGTA	-0.112
ATAAATAA	0.239
CCGCGAGA	-0.102
CGCTACTC	0.0265
CCTTATCG	0.0678
CTTCCGTC	-0.133
GTATATAA	0.182
CTTGAATA	0.118
AATATCCG	0.265

Sequence	PBM E-score
CCAGTCGG	-0.238
AGTTGGAT	-0.0953
CCGAAGAG	-0.0285
ACAGTCCC	-0.188
TTATTAAA	0.307
AATTACGA	0.148
CTTTATTA	0.18
CTTGGGGA	0.0866
AACCCGTG	-0.317
CAACAAGA	-0.0155
AGTACGCA	-0.129
CGAACGCC	-0.0886
ACGTAGGG	-0.284
ATAAGCAC	0.208
CAGAATGG	-0.00601
CCCGGACA	0.039
GAAATTAA	0.295
GCCTGAGA	-0.169
CCAGCTAA	-0.0477
GAACACTA	0.0513
TGGCGCAA	-0.0637
CTAGCTAA	-0.0595
GGCCGTTA	0.0668
GATATTAC	0.293
ACCAGATG	-0.0464

Sequence	PBM E-score
CTCCCGCC	-0.163
CTTTACTA	0.213
ACATATTG	0.0269
ATAAGTTC	0.197
CCAGATGA	-0.131
AAGCGCCT	-0.165
GTGACTGA	0.157
AACGCGCA	0.189
GGACAAAA	0.0884
ACAGCACG	-0.0152
CACGCGAG	0.239
ACGGGATC	-0.0506
CATTTCAA	0.174
CTATTAAC	0.141
ATTCCCTG	0.117
AATTTAAT	0.252
AAATAAAT	0.314
AAGTGTTA	0.0352
ACAAATGT	0.0516
AAGATGTC	-0.188
AACCTGCC	-0.164
GAATTCCA	0.117
GCGCGAAA	0.308
GCCAACAA	-0.0504
CTATCAAG	0.0773

Sequence	PBM E-score
ATCAATTG	0.186
CTATCGTA	-0.0798
AGGTAAAT	-0.00978
GTATCAAC	-0.0681
ATAATACA	0.263
CCCGCCGA	-0.0624
ATATTAGA	0.197
CGCGCGCC	0.254
AATGTAAG	0.264
ACTTACTA	0.184
ACATTGTC	0.292
ATCCACTA	0.127
CACTGGCG	-0.0107
AATGGTGC	-0.131
AATTCGGC	-0.0493
ATAACAAA	0.312
GTTACTAA	0.374
CTTATTTC	0.304
GAATAATA	0.221
ACCCTCTC	-0.183
ACTGATTA	0.265
ATTAAAAC	0.108
AACGGATC	0.217
CGTGCCAC	-0.091
GACAAGTC	0.00519

Sequence	PBM E-score
CATACACC	0.00325
AGTCGACT	0.287
TTAGATAA	0.105
ACCGTGTA	0.00454
AGAGCCCT	-0.122
CAACCGAA	0.168
CGTAACAC	0.124
AGTATACA	0.207
ATCGTTCA	0.0567
AGAATTAG	0.00824
TGTCCGAA	0.266
CGTTGAAG	-0.178
ACACGAAA	0.257
GGGTAGAC	-0.191
ACAAATAC	0.271
AATCGATC	0.215
AAATAGTT	0.129
ATGAGGAC	-0.0183
ATATACTA	0.259
AATCGACA	0.304
CTAAGATA	-0.0701
GTATTACA	0.234
ATTAATAG	0.275
CGACCTAC	-0.126
GCTGATTA	0.378

Sequence	PBM E-score
CTCATTCA	0.0583
CATGCATC	0.148
GCGATCGC	0.241
CATCTGGA	-0.165
CACTGGCA	-0.0733
CAATAACA	-0.0158
AATCTGGC	-0.102
CGTAACAA	0.0611
ATAGTTCA	0.0339
AGAGCCAG	-0.239
CACATATA	0.0867
ATGCGCAC	0.14
CGGCGCGA	0.203
CCCAAGAG	-0.132
GCTACATA	-0.00397
CATCGCGC	0.051
CGCGCGAA	0.175
ATTAGTGC	0.353
TAATAATA	0.29
AACGGGAA	0.00234
CAGTTATA	-0.0494
ACTCCCGA	0.0151
GATTAAAC	0.0432
CCGGACTC	0.281
AAATTATC	0.246

Sequence	PBM E-score
TATATGGA	-0.0332
AAGATCCA	-0.089
ATAAACCC	0.0626
AGTGGTAC	-0.103
GATATTCC	0.0127
ATCGCGAT	0.237
CACTTCCC	-0.118
CCTAGTGA	-0.171
TCTAATCA	0.181
CGCATATC	0.318
TGAGCGAA	0.123
AACGTAGA	0.0503
TAACATAA	0.287
CGCGAAGA	0.273
CTAAGACC	-0.0662
CCACGTGC	0.00023
ATGACATC	0.232
ATTAGTTG	0.216
ATTATTAA	0.384
TGTGACAA	0.0395
GAGTATCA	-0.045
GTTTACTA	0.195
